From PubChem BioAssay (EPA / NIEHS)
Inconclusive results are not listed. The source made the active and inactive calls. How the source made its calls: active means hit-call score of the fitted dose curve at least 0.9, where 1 is the maximum; inconclusive means response in the unintended direction; inactive means score below 0.9.

What was measured:
[1] = target: Estrogen receptor (Homo sapiens) (UniProt P03372); test: OT_ER_ERaERa_0480: Odyssey Thera (OT) 8-hour HEK293T Protein-Complementation Assay for Estrogen Receptor-alpha/-alpha Homodimer (AID 2283351);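 further: rise in fluorescence from reassembled reporter fragments on ERα LBD homodimer in nucleus or whole cell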
Chain of Estrogen receptor (Homo sapiens) (P03372 whole entry, looked up, the tested form may be a part): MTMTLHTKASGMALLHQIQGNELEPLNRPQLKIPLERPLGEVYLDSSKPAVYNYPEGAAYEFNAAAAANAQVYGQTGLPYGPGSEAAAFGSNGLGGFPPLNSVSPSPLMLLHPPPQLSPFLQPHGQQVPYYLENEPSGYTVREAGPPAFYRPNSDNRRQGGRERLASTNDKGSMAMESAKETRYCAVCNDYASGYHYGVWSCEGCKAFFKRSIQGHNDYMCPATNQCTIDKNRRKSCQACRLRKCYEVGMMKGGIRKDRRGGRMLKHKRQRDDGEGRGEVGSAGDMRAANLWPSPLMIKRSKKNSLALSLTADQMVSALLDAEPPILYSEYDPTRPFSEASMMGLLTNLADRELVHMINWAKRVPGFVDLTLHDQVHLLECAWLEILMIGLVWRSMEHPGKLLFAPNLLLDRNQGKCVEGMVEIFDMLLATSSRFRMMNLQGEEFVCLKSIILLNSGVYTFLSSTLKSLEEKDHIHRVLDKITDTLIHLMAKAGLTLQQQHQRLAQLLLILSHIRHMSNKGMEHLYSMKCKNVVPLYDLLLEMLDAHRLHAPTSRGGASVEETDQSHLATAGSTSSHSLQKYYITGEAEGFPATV
Summary of the method: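 HEK293T cells stably expressing the human ERα ligand-binding domain (aa 310-547) as a homodimer PCA were dosed with compound for 8 h. Gain of fluorescence intensity versus DMSO vehicle was read by laser scanning cytometry.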

[2] = target: Estrogen receptor (Homo sapiens) + Estrogen receptor beta (Homo sapiens) (UniProt P03372+Q92731); test: OT_ER_ERaERb_1440: Odyssey Thera (OT) 24-hour HEK293T Protein-Complementation Assay for Estrogen Receptor-alpha/-beta Homodimer (AID 2283356);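 further: heteromer of ER alpha and ER beta binding domains; hits raise reporter fluorescence and both agonists and antagonists give an increase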
Chain of Estrogen receptor (Homo sapiens) + Estrogen receptor beta (Homo sapiens) (P03372 whole entry, looked up, the tested form may be a part): as above
Chain of Estrogen receptor (Homo sapiens) + Estrogen receptor beta (Homo sapiens) (Q92731 whole entry, looked up, the tested form may be a part): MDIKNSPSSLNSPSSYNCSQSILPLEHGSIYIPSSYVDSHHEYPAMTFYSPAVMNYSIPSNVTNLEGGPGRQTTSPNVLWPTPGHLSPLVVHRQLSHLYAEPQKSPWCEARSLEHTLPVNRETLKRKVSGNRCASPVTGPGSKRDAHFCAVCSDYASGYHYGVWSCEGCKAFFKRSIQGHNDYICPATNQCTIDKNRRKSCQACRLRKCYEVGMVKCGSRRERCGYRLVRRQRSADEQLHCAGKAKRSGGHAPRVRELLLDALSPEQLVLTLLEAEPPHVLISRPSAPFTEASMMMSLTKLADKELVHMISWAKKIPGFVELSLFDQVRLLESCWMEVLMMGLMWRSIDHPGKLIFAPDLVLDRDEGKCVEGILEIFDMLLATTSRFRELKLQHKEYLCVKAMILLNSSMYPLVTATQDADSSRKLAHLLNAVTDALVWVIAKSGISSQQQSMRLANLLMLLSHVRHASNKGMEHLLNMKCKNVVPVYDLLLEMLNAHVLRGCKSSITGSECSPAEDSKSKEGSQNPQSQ
Summary of the method: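 HEK293T stably expressing a PCA of ER alpha LBD (aa 310-547) and ER beta LBD (aa 263-489). After 24 h compound exposure, mean fluorescence intensity in nucleus (agonists) or nucleus and cytoplasm (antagonists) measured by laser scanning cytometry versus vehicle.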

[3] = target: Estrogen receptor beta (Homo sapiens) (UniProt Q92731); test: OT_ER_ERbERb_0480: Odyssey Thera (OT) 8-hour HEK293T Protein-Complementation Assay for Estrogen Receptor-beta/-beta Homodimer (AID 2283357);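 further: active means signal gain over DMSO baseline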
Chain of Estrogen receptor beta (Homo sapiens) (Q92731 whole entry, looked up, the tested form may be a part): as above
Summary of the method: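 Readout: increase in mean fluorescence intensity (nucleus for agonists; nucleus plus cytoplasm for antagonists) relative to DMSO, from a reporter-fragment complementation of human ER-beta LBD homodimer in HEK293T cells dosed 8 hours.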

[4] = target: Nuclear receptor subfamily 1 group I member 2 (Homo sapiens) (UniProt O75469); test: NVS_NR_hPXR: NovaScreen (NVS) Nuclear Receptor Binding Assay for human Pregnane X Receptor (PXR) (AID 2283365);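 further: a drop in FRET signal versus DMSO baseline means the compound binds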
Chain of Nuclear receptor subfamily 1 group I member 2 (Homo sapiens) (O75469 whole entry, looked up): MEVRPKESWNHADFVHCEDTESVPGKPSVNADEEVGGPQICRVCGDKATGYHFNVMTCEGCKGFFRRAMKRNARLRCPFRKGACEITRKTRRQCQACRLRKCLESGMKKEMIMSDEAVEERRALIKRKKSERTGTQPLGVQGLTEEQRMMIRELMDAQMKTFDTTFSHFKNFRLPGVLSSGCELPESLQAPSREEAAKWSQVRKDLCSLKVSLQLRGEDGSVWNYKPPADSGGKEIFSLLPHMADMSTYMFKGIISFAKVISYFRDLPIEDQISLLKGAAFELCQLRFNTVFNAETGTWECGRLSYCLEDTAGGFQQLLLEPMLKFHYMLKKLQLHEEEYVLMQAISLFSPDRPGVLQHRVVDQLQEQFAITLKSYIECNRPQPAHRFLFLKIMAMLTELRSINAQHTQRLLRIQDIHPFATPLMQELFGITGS
Summary of the method: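 Cell-free TR-FRET binding assay with extracted human PXR protein, read 2 h after dosing. Primary screen run in duplicate at 25 uM, actives followed in concentration series; loss of signal fitted against DMSO baseline.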

[5] = target: Estrogen receptor beta (Homo sapiens) (UniProt Q92731); test: OT_ER_ERbERb_1440: Odyssey Thera (OT) 24-hour HEK293T Protein-Complementation Assay for Estrogen Receptor-beta/-beta Homodimer (AID 2283380);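 further: fluorescence gain from ER beta LBD homodimer complementation read by laser scanning cytometry; scored as signal increase over DMSO baseline for both agonists and antagonists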
Summary of the method: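 HEK293T cells stably expressing human ER-beta LBD (aa 310-547) PCA homodimer pair, dosed 24 h; formaldehyde-fixed, Draq5-stained. Readout: increase in nuclear (agonist) or nuclear plus cytoplasmic (antagonist) fluorescence intensity versus DMSO, gain-of-signal fitting.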

[6] = target: Peroxisome proliferator-activated receptor gamma (Homo sapiens) (UniProt P37231); test: NVS_NR_hPPARg: NovaScreen (NVS) Nuclear Receptor Binding Assay for human Peroxisome Proliferator-activated Receptor gamma (PPARg) (AID 2283370)
Chain of Peroxisome proliferator-activated receptor gamma (Homo sapiens) (P37231 whole entry, looked up): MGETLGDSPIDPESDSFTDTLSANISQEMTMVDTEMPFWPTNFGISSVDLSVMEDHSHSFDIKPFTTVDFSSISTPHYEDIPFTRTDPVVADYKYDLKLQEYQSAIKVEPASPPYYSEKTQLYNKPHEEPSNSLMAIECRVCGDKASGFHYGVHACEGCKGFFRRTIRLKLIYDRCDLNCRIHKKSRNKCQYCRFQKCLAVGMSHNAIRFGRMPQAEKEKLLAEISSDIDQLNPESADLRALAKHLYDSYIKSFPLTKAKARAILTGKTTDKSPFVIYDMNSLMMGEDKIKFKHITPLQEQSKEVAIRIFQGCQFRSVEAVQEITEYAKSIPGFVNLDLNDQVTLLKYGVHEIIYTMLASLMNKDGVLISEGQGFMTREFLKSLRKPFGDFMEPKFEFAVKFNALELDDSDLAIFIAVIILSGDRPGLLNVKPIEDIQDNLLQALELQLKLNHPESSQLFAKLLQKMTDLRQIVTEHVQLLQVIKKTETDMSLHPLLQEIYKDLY
Summary of the method: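 Cell-free fluorescence polarization binding to human PPARg protein, read 2 h after dosing. Primary screen in duplicate at 25 uM, actives followed in concentration series; loss of signal relative to DMSO scored.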

[7] = target: Androgen Receptor/SRC-1 Co-activator, AR (gene 367) (UniProt P10275); test: OT_AR_ARSRC1_0960: Odyssey Thera (OT) 16-hour HEK293T Protein-Complementation Assay for Androgen Receptor/SRC-1 Co-activator (AID 2283353);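 further: actives raise the signal above DMSO so potency reflects increased AR and SRC-1 complex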
Chain of Androgen Receptor/SRC-1 Co-activator, AR (gene 367) (P10275 whole entry, looked up, the tested form may be a part): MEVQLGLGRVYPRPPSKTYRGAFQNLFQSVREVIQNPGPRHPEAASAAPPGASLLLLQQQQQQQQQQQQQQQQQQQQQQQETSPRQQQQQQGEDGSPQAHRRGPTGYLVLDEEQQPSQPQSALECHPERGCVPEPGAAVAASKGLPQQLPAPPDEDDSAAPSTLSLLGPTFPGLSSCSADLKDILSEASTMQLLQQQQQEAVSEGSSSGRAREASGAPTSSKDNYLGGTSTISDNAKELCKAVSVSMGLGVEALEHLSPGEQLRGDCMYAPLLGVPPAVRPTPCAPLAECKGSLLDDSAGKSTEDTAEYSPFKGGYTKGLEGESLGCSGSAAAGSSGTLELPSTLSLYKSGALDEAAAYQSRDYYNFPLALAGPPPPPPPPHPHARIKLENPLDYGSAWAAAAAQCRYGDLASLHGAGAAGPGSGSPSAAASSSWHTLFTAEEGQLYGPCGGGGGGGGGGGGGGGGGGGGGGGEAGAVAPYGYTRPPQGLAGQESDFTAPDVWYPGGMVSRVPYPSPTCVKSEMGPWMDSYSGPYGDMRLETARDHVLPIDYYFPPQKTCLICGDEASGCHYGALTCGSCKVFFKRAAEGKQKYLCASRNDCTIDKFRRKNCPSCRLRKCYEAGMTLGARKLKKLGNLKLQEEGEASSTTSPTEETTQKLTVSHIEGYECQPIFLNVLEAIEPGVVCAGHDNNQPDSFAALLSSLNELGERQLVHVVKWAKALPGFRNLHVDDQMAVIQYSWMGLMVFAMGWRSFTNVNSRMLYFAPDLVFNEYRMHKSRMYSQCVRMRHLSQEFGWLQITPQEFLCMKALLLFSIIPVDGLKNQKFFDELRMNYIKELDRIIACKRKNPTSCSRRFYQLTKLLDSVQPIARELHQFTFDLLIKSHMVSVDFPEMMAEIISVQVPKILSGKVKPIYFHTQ
Summary of the method: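 HEK293T cells stably expressing AR and SRC-1 fused to split Venus YFP fragments via (Gly4Ser)2 linkers were dosed for 16 h. Nuclear/cytoplasmic fluorescence ratio at 488 nm, ≥400 cells per image, fitted for gain of signal versus DMSO.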

[8] = target: Androgen Receptor/SRC-1 Co-activator, AR (gene 367) (UniProt P10275); test: OT_AR_ARSRC1_0480: Odyssey Thera (OT) 8-hour HEK293T Protein-Complementation Assay for Androgen Receptor/SRC-1 Co-activator (AID 2283354);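 further: hits raise the complementation signal above DMSO so AC50 marks enhancers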
Summary of the method: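 HEK293T cells stably expressing AR and SRC-1 fused to split Venus YFP fragments via (Gly4Ser)2 linkers were read 8 h after compound dosing. Complementation was imaged at 488 and 635nm, and nuclear/cytoplasmic fluorescence ratio (488nm) was taken over ≥400 cells; gain-of-signal versus DMSO.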

[9] = target: human Thyroid Receptor Alpha (TRa), THRA (gene 7067) (UniProt P10827); test: NVS_NR_hTRa_Antagonist: NovaScreen (NVS) Nuclear Receptor Binding Assay for human Thyroid Receptor Alpha Antagonism (TRa) (AID 2283362);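 further: activity is loss of signal relative to DMSO baseline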
Summary of the method: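 Cell-free AlphaLISA chemiluminescent binding read 1 h after dosing, antagonist mode; signal loss versus DMSO baseline. Primary screen in duplicate at 25 uM, then concentration series for actives.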

[10] = target: Agonist Androgen Response Element (ARE), AR (gene 367) (UniProt P10275); test: OT_AR_ARELUC_AG_1440: Odyssey Thera (OT) 24-hour CHO-K1 Luciferase Assay for Agonist Androgen Response Element (ARE) (AID 2283379)
Chain of Agonist Androgen Response Element (ARE), AR (gene 367) (P10275 whole entry, looked up): as the sequence (P10275 whole entry, looked up, the tested form may be a part) above
Summary of the method: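 Seed CHO-K1 cells; dose compounds for 24 h; add D-luciferin plus ATP in PBS; read luminescence. Signal increase relative to vehicle defines agonist activity, with at least 3 replicate wells per sample.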

[11] = target: mouse Estrogen Receptor alpha (Era), Esr1 (gene 13982) (UniProt P19785); test: NVS_NR_mERa: NovaScreen (NVS) Nuclear Receptor Binding Assay for mouse Estrogen Receptor alpha (Era) (AID 2283378);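 further: hit means loss of bound radioligand signal relative to DMSO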
Summary of the method: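 Cell-free radioligand competitive displacement binding, read by filter-based scintillation counting 18 h after dosing. Primary screen run in duplicate at 25 uM, actives retested in concentration series; loss of signal versus DMSO.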

[12] = target: human Peroxisome Proliferator-activated Receptor alpha (PPARa), PPARA (gene 5465) (UniProt Q07869); test: NVS_NR_hPPARa: NovaScreen (NVS) Nuclear Receptor Binding Assay for human Peroxisome Proliferator-activated Receptor alpha (PPARa) (AID 2283359);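 further: activity means loss of TR-FRET signal versus DMSO baseline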
Summary of the method: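 Cell-free binding assay with extracted human protein, read by TR-FRET 1 h after chemical dosing. Loss of signal relative to DMSO baseline indicates binding. Primary screen used duplicate single concentration (25 uM); actives followed up in concentration series.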

[13] = target: Glucocorticoid receptor (Homo sapiens) (UniProt P04150); test: NVS_NR_hGR: NovaScreen (NVS) Nuclear Receptor Binding Assay for human Glucocorticoid Receptor (GR) (AID 2283363);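 further: activity is loss of specific radioligand binding signal relative to DMSO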
Summary of the method: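 Cell-free radioligand binding with extracted receptor protein, read by filter-based scintillation counting 16 hours after dosing. Loss of specific signal versus DMSO baseline was scored. Primary screen ran in duplicate at 25 uM; actives were followed up in concentration series.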

[14] = target: rat Androgen Receptor (AR), Ar (gene 24208) (UniProt P15207); test: NVS_NR_rAR: NovaScreen (NVS) Nuclear Receptor Binding Assay for rat Androgen Receptor (AR) (AID 2283366)
Summary of the method: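 Cell-free radioligand binding on extracts of prostate from testosterone-pretreated rats, read by filter-based scintillation counting 18 h after dosing. Loss of bound signal fitted positively versus DMSO; primary screen in duplicate at 25 uM, actives followed up in concentration series.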

Measured: AC50

CC(C)c1cccc(O)c1
active: [3] 52 µM | [5] 33.5 µM
inactive: [1] | [2] | [4]

CCCCCCCCCCCCCC(=O)O
inactive: [1] | [2] | [3] | [6] | [5]

CC(=O)OCCOC(C)=O
inactive: [1] | [2] | [3] | [5]

CCCCCCCCCCCCCCCC(=O)OC[C@H](O)[C@H]1OC(=O)C(O)=C1O
active: [6] 25 µM
inactive: [7] | [8] | [9] | [4] | [10]

CC(C)(C)C(=O)c1ccccc1
inactive: [1]

C=C(C)C(=O)O
inactive: [1] | [2] | [5]

Cc1ccc(S)cc1
inactive: [1] | [2] | [3] | [5]

c1ccc(CCCc2ccccn2)cc1
inactive: [1] | [2] | [3] | [6] | [5]

BrC1CCC(Br)C(Br)CCC(Br)C(Br)CCC1Br (configuration not stated)
inactive: [1] | [8] | [3] | [6] | [10] | [5]
active: [7] 19.6 µM | [2] 60.4 µM

NC(=O)Nc1ccc(Cl)cc1
inactive: [1] | [2] | [3] | [11] | [5]

O=C1c2ccccc2C(=O)N1SC1CCCCC1
inactive: [1] | [3] | [11] | [5]

CCCCc1ccc(N)cc1
inactive: [1] | [3] | [5]
active: [2] 39.6 µM

CCC/C=C/C=O
inactive: [1] | [7] | [8] | [2] | [3] | [4] | [6] | [10] | [5]

CCN(CC)c1ccc2c(-c3ccccc3C(=O)O)c3ccc(=[N+](CC)CC)cc-3oc2c1
active: [1] 12.2 µM | [2] 12 µM | [3] 12.2 µM | [5] 12.2 µM

O=Nc1ccc(Nc2ccccc2)cc1
inactive: [1] | [2] | [6] | [10] | [5]
active: [7] 14.2 µM | [8] 11 µM | [9] 17.6 µM | [11] 46.4 µM

CCCCCCCCC=O
inactive: [1] | [2] | [3] | [11] | [5]

CCCCC[Si](OCC)(OCC)OCC
inactive: [7] | [8] | [3] | [12] | [4] | [5]

CCCCCCCCCCCCCOS(=O)(=O)O
inactive: [7] | [8] | [3] | [4] | [10] | [5]
active: [12] 2.1 µM | [13] 2.94 µM | [14] 1.7 µM | [6] 0.832 µM

O=c1cc(-c2ccccc2)oc2cc(O)cc(O)c12
active: [3] 7.09 µM | [5] 11 µM
inactive: [7] | [8] | [4] | [10]

CCN(CC)c1ccc(C(=C2C=CC(=[N+](CC)CC)C=C2)c2ccc(S(=O)(=O)O)cc2S(=O)(=O)[O-])cc1
inactive: [7] | [8] | [3] | [10] | [5]
active: [9] 8.03 µM

CC(=O)OCCC(C)CC(C)(C)C (configuration not stated)
inactive: [1]

CN(C)CCCN
inactive: [1]

c1ccc2[nH]ccc2c1
inactive: [7] | [8] | [3] | [9] | [4] | [10] | [5]

CC(C)(N)CO
inactive: [1] | [2] | [3] | [5]
